Only a sample is shown.
aSyn UTR act: Activators via SNCA 5'UTR binding, MLPCN. AID 1814. alpha-synuclein 5'UTR reporter, activators screen. hit rate 7.1% among 300,000. activity score, % (tested at 7.5 µM), hits read low; in the data active = activity score below about -60%
An asterisk follows results filed as active.

Screening Cc1cc(N/N=C\c2ccccc2)nc(-c2ccccc2O)n1 returned aSyn UTR act -138.1*.
For O=c1c2c(nc3cc(-c4ccccc4)[nH]n13)CCS2 the results were aSyn UTR act -98.9*.
O=C1C(Nc2ccccc2)=C2CCCC=C2N1c1ccccc1 was read as aSyn UTR act -163.2*.
`O=C1C2CC=C(Cl)CC2C(=O)N1CCc1ccccc1` (configuration not stated) gave aSyn UTR act -69.4*.
Screening CC(=O)c1cnc2cc(-c3ccc(Cl)cc3)nn2c1C returned aSyn UTR act -94.5*.
Screening O=C(Nc1ccccc1)OCC1CCCO1 (configuration not stated) returned aSyn UTR act -83.9*.
Oc1ccc(-c2csc(-c3cccnc3)n2)cc1O was read as aSyn UTR act -96.1*.
`Cc1ccc(NC(=O)c2ccoc2C)cc1C` gave aSyn UTR act -231.2*.
Screening O=C(/C=C/c1ccco1)NC(=S)Nc1ccccn1 returned aSyn UTR act -127.5*.
For O=C(O)c1cc(N/N=C/c2cccs2)ccc1Cl the results were aSyn UTR act -252.7*.
For O=C(/C=C/c1ccccc1)OCc1cncs1 the results were aSyn UTR act -102.8*.
COCCNC(=S)N1CCC(C(=O)c2ccc3c(c2)OCCO3)CC1 was read as aSyn UTR act -74.7*.
`CCN(CC(=O)NCc1ccc(F)cc1)C(=O)c1ccc(COc2ccccc2)cc1` gave aSyn UTR act -67.4*.
For O=C1N/C(=C/c2ccc(Br)s2)C(=O)N1c1ccccc1 the results were aSyn UTR act -81.0*.
`COCCCNc1oc(/C=C/c2ccccc2)nc1C#N` gave aSyn UTR act -114.3*.
Screening O=C(Nc1cccc(Cl)c1)Nc1ccc(Br)cc1F returned aSyn UTR act -114.6*.
`O=C(Nc1cccc2cccnc12)c1ccc2c(c1)OCCO2` gave aSyn UTR act -178.2*.
Screening CC(=O)Nc1ccc(-c2csc(-c3cccnc3)n2)cc1 returned aSyn UTR act -112.0*.
`CC1(C)CCc2cc(-c3ccn(S(=O)(=O)c4ccccc4Cl)n3)ccc2O1` gave aSyn UTR act -84.0*.
Screening COc1ccc(-c2nnc(-c3ccc(Br)o3)o2)cc1OC returned aSyn UTR act -89.9*.
`COCCNC(=O)c1ccc2c(Cl)c3c(nc2c1)CCC3` gave aSyn UTR act -145.2*.
Screening CC(=O)Nc1cc(C)nn1-c1nc2ccccc2s1 returned aSyn UTR act -177.6*.
For Cc1ccc(NC(=O)CSCc2ccc(F)cc2)cc1 the results were aSyn UTR act -81.4*.
Screening Cc1ccc(CSc2nnc(-c3ccccn3)n2C)cc1 returned aSyn UTR act -92.8*.
`N#C/C(=C\C=C\c1ccccc1[N+](=O)[O-])C(=O)NCc1ccccc1` gave aSyn UTR act -291.5*.
`N/C(=N\OC(=O)COc1cc(Cl)c(Cl)cc1Cl)c1ccncc1` gave aSyn UTR act -174.1*.
CC(=O)Oc1ccc(C(=O)Nc2cc(C)on2)cc1 was read as aSyn UTR act -83.8*.
`C/C(=C\C(=O)c1ccc(Cl)cc1)Nc1ccc(Br)cc1` gave aSyn UTR act -131.0*.
Screening Oc1c(Br)cc(C2N=C(c3ccccc3)NO2)cc1Br (configuration not stated) returned aSyn UTR act -65.1*.
Cc1nnc(NC(=O)c2oc3ccccc3c2C)s1 was read as aSyn UTR act -83.4*.
For COc1ccc(Cc2nc3ccc(C(=O)NCCCSC)cc3o2)cc1OC the results were aSyn UTR act -99.3*.
Screening C[n+]1cc[nH]c1SCC(=O)c1ccccc1 returned aSyn UTR act -71.7*.
For Cc1cc2ncc(-c3ncc(C(F)(F)F)cc3Cl)cn2n1 the results were aSyn UTR act 65.4.
For S=c1[nH]c(-c2ccccc2)cn1/N=C/c1ccc(Br)cc1 the results were aSyn UTR act -81.4*.
CC(C)(C)c1ccc(OCc2cnc(Cl)s2)cc1 was read as aSyn UTR act -105.2*.
Screening CN(C)CCN(C(=O)c1ccc(S(=O)(=O)N(C)c2ccccc2)cc1)c1nc2cc3c(cc2s1)OCCO3 returned aSyn UTR act -64.4*.
`COc1ccc(CNc2nc(-c3ccccc3)nn2C(=O)c2ccc([N+](=O)[O-])cc2)cc1` gave aSyn UTR act -120.0*.
`CCOC(=O)c1c(Cc2ccccc2)c[nH]c1C` gave aSyn UTR act -74.8*.
Cc1ccc(NC(=O)c2cc(-c3ccccc3)nn2-c2ccccc2)cc1 was read as aSyn UTR act -97.6*.
CN(C(=O)c1ccco1)c1nnc(C23CC4CC(CC(C4)C2)C3)s1 was read as aSyn UTR act -143.5*.
`CC(/C=N/NC(=O)Cc1cccs1)=C\c1ccco1` gave aSyn UTR act -98.2*.
CC(=O)c1ccc(NC(=O)CCc2c(C)nc3ncnn3c2C)cc1 was read as aSyn UTR act -69.4*.
For NC(=O)c1ccsc1NC(=O)c1cccs1 the results were aSyn UTR act -164.5*.
O=S(=O)(c1ccc(OCc2nc3ccccc3s2)c(Cl)c1)N1CCOCC1 was read as aSyn UTR act -140.7*.
Screening Cn1c(=O)c2nc(-c3ccc(Cl)cc3Cl)oc2c2ccccc21 returned aSyn UTR act -72.2*.
`O=C(NC1CCCC1)c1cc2cc(Br)ccc2o1` gave aSyn UTR act -138.8*.
For COC(=O)CCCNC(=O)c1ccc2oc(CCCc3ccccc3)nc2c1 the results were aSyn UTR act -62.1*.
Cc1cc(C)nc(Nc2ccc(C)c([N+](=O)[O-])c2)n1 was read as aSyn UTR act -99.4*.
For Cc1ccc(OCc2ccc([N+](=O)[O-])cc2)c([N+](=O)[O-])n1 the results were aSyn UTR act -114.6*.
`COc1ccc(OCc2cc(C(=O)N3CCCC(O)C3)no2)c2ccccc12` (configuration not stated) gave aSyn UTR act -104.5*.
For Cc1cc2ncc(-c3ccc(Cl)cc3)c(N)n2n1 the results were aSyn UTR act -116.8*.
Screening CN(C(=O)C1CCOC1)c1nnc(-c2ccccn2)s1 (configuration not stated) returned aSyn UTR act -66.8*.
Screening CC(C)CCSc1nc(N2CCOCC2)c2c(c1C#N)CC(C)(C)OC2 returned aSyn UTR act 57.9.
O=C(COc1ccccc1)NC1CCCCCCC1 was read as aSyn UTR act -67.4*.
For O=C(/C=C/c1ccc2c(c1)OCO2)c1ccccn1 the results were aSyn UTR act -140.3*.
Screening CCOC(=O)N/N=C/c1cc(C)n(-c2ccccc2)c1C returned aSyn UTR act -74.6*.
`Cc1ccc(C)c(OCc2cc(C(=O)N3C[C@@H](C)O[C@@H](C)C3)no2)c1` gave aSyn UTR act -130.8*.
For c1ccc(-c2nc3ccccc3[nH]2)nc1 the results were aSyn UTR act -81.0*.
Cc1cccn2cc(-c3ccc4c(c3)NC(=O)CO4)nc12 was read as aSyn UTR act -96.6*.
For O=C(CCCc1nc(-c2ccccc2Cl)no1)NC1CCCC1 the results were aSyn UTR act 98.8.
Screening Cc1cc2nc3c(nc2cc1C)CCCC3 returned aSyn UTR act -177.5*.
For CC(C)CC(NC(=O)c1ccc(Cl)cc1)C(=O)OCC(=O)c1ccc2c(c1)NC(=O)CO2 (configuration not stated) the results were aSyn UTR act 96.0.
`O=C(/C=C/c1ccccc1)NC(=O)c1ccccc1O` gave aSyn UTR act -157.1*.
`CC(C)OC(=O)/C(C#N)=C/c1ccc(-c2ccc(SC(F)F)cc2)o1` gave aSyn UTR act -88.4*.
Screening COc1cccc(-c2nc(CS(=O)(=O)c3ccccc3)no2)c1 returned aSyn UTR act -125.5*.
